Measured values as given in article PMC4336329 (PLoS ONE, 2015).
Out of some 310,000 compounds screened, about 14,000 (4.5%) showed an effect of 50% or more. The effect is printed as a negative number. Only a selection was taken, and strong results are over-represented in it overall.

What follows are molecules tested against human ether-à-go-go-related gene (hERG) potassium channel (human, UniProt Q12809) (assay: primary screen, population patch clamp on CHO cells stably expressing hERG; higher = less effect of the substance).
Sequence of human ether-à-go-go-related gene (hERG) potassium channel (Q12809 whole entry, looked up): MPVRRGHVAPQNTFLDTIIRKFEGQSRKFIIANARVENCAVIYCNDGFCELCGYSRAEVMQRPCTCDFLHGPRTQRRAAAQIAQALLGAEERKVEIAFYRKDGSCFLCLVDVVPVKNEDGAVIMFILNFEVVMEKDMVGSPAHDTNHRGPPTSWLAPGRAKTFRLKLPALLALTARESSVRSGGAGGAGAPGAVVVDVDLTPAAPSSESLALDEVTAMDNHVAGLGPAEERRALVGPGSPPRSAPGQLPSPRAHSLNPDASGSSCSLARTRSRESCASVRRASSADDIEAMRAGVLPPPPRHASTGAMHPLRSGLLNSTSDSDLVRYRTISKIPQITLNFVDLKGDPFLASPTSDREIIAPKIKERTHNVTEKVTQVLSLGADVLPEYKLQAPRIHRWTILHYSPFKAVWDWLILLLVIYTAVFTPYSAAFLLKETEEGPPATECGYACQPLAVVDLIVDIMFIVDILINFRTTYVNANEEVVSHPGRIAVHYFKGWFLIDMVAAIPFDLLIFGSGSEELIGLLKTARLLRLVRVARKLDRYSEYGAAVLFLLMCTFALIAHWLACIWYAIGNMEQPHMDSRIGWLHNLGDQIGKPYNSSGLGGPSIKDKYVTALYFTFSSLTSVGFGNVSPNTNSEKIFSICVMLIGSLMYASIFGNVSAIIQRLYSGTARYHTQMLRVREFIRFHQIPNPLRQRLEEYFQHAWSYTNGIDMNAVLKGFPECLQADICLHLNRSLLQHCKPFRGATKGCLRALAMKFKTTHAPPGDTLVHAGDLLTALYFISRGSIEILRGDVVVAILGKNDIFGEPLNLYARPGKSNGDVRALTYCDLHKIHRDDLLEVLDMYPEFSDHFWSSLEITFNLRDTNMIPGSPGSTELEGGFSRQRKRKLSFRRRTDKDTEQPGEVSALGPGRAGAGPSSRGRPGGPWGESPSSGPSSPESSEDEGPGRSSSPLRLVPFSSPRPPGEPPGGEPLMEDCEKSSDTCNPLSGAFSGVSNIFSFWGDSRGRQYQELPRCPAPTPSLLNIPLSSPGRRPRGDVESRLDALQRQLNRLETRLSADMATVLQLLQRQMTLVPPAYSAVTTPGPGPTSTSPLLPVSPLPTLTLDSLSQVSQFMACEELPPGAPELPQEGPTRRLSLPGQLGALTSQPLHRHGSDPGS
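Also: peak tail current of the secondary pulse compared with the same well before compound.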

| SMILES | hERG current change (%, negative = inhibition) at 10uM [%] |
| --- | --- |
| O=C(CCl)NN1C(=O)NC(c2ccccc2)(c2ccccc2)C1=O | 11.2 |
| COc1cccc2cc(C(=O)C3=C(O)C(=O)N(CCN4CCOCC4)C3c3cccs3)oc12 (stereo not drawn) | 13.1 |
| O=C(N/N=C/c1ccccc1O)C1CC(=O)N(c2ccc(Cl)cc2)C1 (stereo not drawn) | 8.21 |
| CCn1nc(C(=O)NNC(=O)COc2ccccc2C)c2ccccc2c1=O | -16 |
| CCCCCCCSc1cc(OC)c(CCNC)cc1OC.O=C(O)/C=C\C(=O)O | -41.3 |
| COc1ccc(C(=O)COC(=O)c2ccn(C)n2)cc1 | -14.5 |
| CCOC(=O)c1cccc(Nc2ncnc3ccc(C)cc23)c1 | -59.3 |
| CN(C)CCCN1c2ccccc2Sc2ccccc21.Cl | -28.1 |
| COc1ccc(NC(=O)C2CCCN(c3cc(C)nc4ncnn34)C2)cc1 (stereo not drawn) | -12.5 |
| CCN1CCN(CCC(=O)Nc2ccccc2)CC1 | 8.58 |
| CN(Cc1ccccc1)C(=O)CNC(=O)Cn1cnc2ccccc2c1=O | -7.88 |
| Cc1ccc(OCCn2c(NC(=O)c3ccco3)nc3ccccc32)cc1 | -5.24 |
| Cc1ccc(C(C)C)c(OCC(=O)NCC(c2cccs2)N2CCOCC2)c1 (stereo not drawn) | -48.1 |
| CCOC(=O)C1C(=O)C=C(c2ccc(C)cc2)CC1c1ccccc1 (stereo not drawn) | 28.2 |
| COC(=O)c1[nH]c2ccccc2c1NC(=O)C(C)N1CCOCC1 (stereo not drawn) | 9.7 |
| O=C(CN(Cc1ccccc1)C(=O)c1ccc2c(c1)OCCO2)NCc1ccc2c(c1)OCO2 | -59 |
| CN1CCN(C(=O)c2cc([N+](=O)[O-])cc([N+](=O)[O-])c2)CC1 | 16.7 |
| Cl.Oc1ccc(CC2CC3CCN2CC3)cc1O (stereo not drawn) | 12.7 |
| Cc1ccc(C)c(NC(=O)CN(C)C(=O)c2ccc(-n3cncn3)c([N+](=O)[O-])c2)c1 | -26.7 |

| SMILES | hERG current change (%, negative = inhibition) at 10uM [%] |
| --- | --- |
| CCCC1(c2ccccc2)NC(=O)N(CC(=O)Nc2cc(C)on2)C1=O (stereo not drawn) | 23.6 |
| O=c1c2ccccc2nc2n1C(CSc1ccccc1)CS2 (stereo not drawn) | -19.6 |
| CCc1cc(OCCCCNCc2ccccc2)ccc1Cl.O=C(O)C(=O)O | -25.6 |
| COCc1ccc(CN2CCC(n3nccc3NC(=O)CCOc3ccccc3)CC2)o1 | -0.748 |
| COCCNC(=O)/C(C#N)=C/c1ccc(O)cc1 | 10.6 |
| CCOc1ccc(/C=N\NC(=O)c2c(C)nc3cc(C)ccn23)cc1 | -2.47 |
| Cc1ccc(N2C(=O)CC(NCc3ccc4c(c3)OCO4)C2=O)cc1Cl (stereo not drawn) | -54.8 |
| CCC1(c2ccccc2)NC(=O)N(CC(=O)Nc2cc(Cl)ccc2N2CCOCC2)C1=O (stereo not drawn) | -11.2 |
| CC(=O)N1CCN(c2nc3ccc([N+](=O)[O-])cc3s2)CC1 | -46.6 |
| Cc1cccc(-c2nc(CN3CCCC(C(=O)NC4CCCCCC4)C3)c(C)o2)c1 (stereo not drawn) | -69.8 |
| O=C(CCCn1c(=O)c2cccn2c2cccnc21)NCc1cccc(Br)c1 | -13.8 |
| CC(OC(=O)c1ccc(Cl)c([N+](=O)[O-])c1)C(=O)N1CCN(Cc2ccccc2)CC1 (stereo not drawn) | -71.1 |
| Cc1ccc(C)c(NC(=O)CN(C)C(=O)CN2C(=O)C3CCCCC3C2=O)c1 (stereo not drawn) | 10 |
| Cn1c(SCc2ccc(C#N)cc2)nnc1-c1ccncc1 | -19.7 |
| COC(=O)N/N=C/c1cc(Cl)cc(Cl)c1OCc1ccc(F)cc1 | 3.82 |
| CC(C)(CC(=O)N1CCN(c2ccc(Cl)cc2)CC1)CC1=NS(=O)(=O)c2ccccc2N1 | -61.1 |
| CCN(CC)S(=O)(=O)c1ccc(OC)c(NS(=O)(=O)c2ccc(F)cc2)c1 | -10.5 |
| COC(=O)c1cccc(NC(=O)CCNC(=O)c2ccc([N+](=O)[O-])cc2)c1 | -48 |
| CCc1ccc2[nH]c(=O)c(C(c3nnnn3Cc3ccc(OC)cc3)N3CCOCC3)cc2c1 (stereo not drawn) | -19.1 |

| SMILES | hERG current change (%, negative = inhibition) at 10uM [%] |
| --- | --- |
| O=C(N/N=C/c1ccccn1)c1cccc(NC(=O)c2ccccc2Cl)c1 | -4.9 |
| COc1ccc(C(=O)OCC(=O)N(C)C2CCS(=O)(=O)C2)cc1S(=O)(=O)N(C)Cc1ccccc1 (stereo not drawn) | -15.7 |
| COc1ccc(/C=C/C(=O)NC(=S)NN2CCCCC2c2cccnc2)cc1OC (stereo not drawn) | 3.25 |
| COc1cc(C(=O)OCC(=O)c2cc(C)n(CC3CCCO3)c2C)cc(OC)c1C (stereo not drawn) | -68 |
| CCN(CC)P(=S)(c1c(C)nc2ccccn12)c1c(C)nc2ccccn12 | -9.33 |
| O=C(c1cc([N+](=O)[O-])ccc1N1CCOCC1)N1CCOCC1 | 18.1 |
| COCCCn1c(SCC(=O)NC2CCCCC2)nnc1-c1ccncc1 | 19.8 |
| CN(Cc1ccccc1)C(=O)COC(=O)c1ccccc1Nc1ccccc1 | 13 |
| COc1ccc(Cl)cc1NC(=O)CN(C)C(=O)c1ccc(COc2ccccc2)cc1 | 13.5 |
| Cc1ccc(N2C(=O)C3CC(c4ccccc4)=C4C5C=CC(C6C(=O)N(c7ccc(C)cc7)C(=O)C56)C4C3C2=O)cc1 (stereo not drawn) | -73.6 |
| Cc1cccc(NS(=O)(=O)c2cc(Cl)ccc2Cl)n1 | 22.2 |
| CCC1CCCCN1C(=O)c1ccc2c(c1)C(=O)N(c1ccc(C)cc1)C2=O (stereo not drawn) | -8.83 |
| COc1ccc(C)cc1NC(=O)C1CCN(C(=O)C2CC(=O)N(c3ccc(C)cc3)C2)CC1 (stereo not drawn) | -23.1 |
| Clc1ccc2c(N3CCCC3)ccnc2c1 | -65.2 |
| CCCCCCCCS(=O)C1CCS(=O)(=O)C1 (stereo not drawn) | 4.04 |
| C=CCn1c(SCC(=O)N2CCc3ccccc3C2)nc2sc(C)cc2c1=O | -7.46 |
| Cc1cc(OCC(=O)Nc2ccncc2)cc(C)c1Cl | 6.51 |
| COc1ccc(NC(=O)CN2CCC(n3c(C)nc4cc(F)ccc43)CC2)c(OC)c1 | -4.64 |
| CCCCS(=O)(=O)Nc1ccc(Cc2ccncc2)cc1 | -50.2 |
